Experimental data: PubChem BioAssay AID651548 (Broad Institute, 2012)
Among all 57,000 compounds or so, about 200 (0.35%) were called active.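 How the source made its calls: active means mean inhibition of replicates at least 50% and every single replicate also reaching 50%; inconclusive means mean inhibition at least 50% but some replicate falls below 50%; inactive means mean inhibition under 50%.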 Only a selection was taken, and actives are over-represented in it overall.

The compounds below were run against Histone-lysine N-methyltransferase EZH2 (Homo sapiens) (UniProt Q15910) (assay: inhibition of PRC2 H3K27 methylation – biochemical, DELFIA time-resolved fluorescence, single point, primary screen (AID 651548;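 further: dimethyl H3K27 on biotinylated H3 21-44 peptide detected by antibody; plate controls were median neutral control wells for no effect and median positive control wells for full effect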)). Conditions: DELFIA TRF, 1 h, at 12.5 µM, hits give high values.
Histone-lysine N-methyltransferase EZH2 (Homo sapiens), sequence (Q15910 whole entry, looked up): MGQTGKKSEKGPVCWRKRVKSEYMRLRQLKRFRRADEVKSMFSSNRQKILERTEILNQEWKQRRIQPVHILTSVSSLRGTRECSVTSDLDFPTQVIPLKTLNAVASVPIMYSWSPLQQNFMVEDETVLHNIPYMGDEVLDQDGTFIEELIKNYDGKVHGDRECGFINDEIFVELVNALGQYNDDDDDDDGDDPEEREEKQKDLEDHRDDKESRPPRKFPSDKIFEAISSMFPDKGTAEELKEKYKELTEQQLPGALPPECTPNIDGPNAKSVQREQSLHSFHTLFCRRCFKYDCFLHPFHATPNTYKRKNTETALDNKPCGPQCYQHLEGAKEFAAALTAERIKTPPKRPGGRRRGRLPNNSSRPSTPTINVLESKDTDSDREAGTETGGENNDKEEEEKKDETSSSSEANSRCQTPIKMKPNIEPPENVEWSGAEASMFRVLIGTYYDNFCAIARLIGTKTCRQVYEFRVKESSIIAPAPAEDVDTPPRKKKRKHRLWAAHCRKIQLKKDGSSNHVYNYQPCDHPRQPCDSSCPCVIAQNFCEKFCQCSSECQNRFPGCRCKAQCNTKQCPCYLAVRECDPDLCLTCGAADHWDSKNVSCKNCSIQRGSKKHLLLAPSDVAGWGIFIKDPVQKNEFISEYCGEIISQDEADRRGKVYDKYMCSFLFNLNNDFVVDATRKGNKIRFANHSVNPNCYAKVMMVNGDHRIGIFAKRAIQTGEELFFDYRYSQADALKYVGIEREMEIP

inhibition, inactive:
C[C@@H]1CN([C@@H](C)CO)C(=O)c2c(c3ccccc3n2C)-c2ccccc2CO[C@H]1CN(C)C(=O)N[C@H](C)c1ccccc1 -0.352%
CO[C@@H]1CN(C)C(=O)c2cc(NC(=O)c3ccc(F)cc3)ccc2OC[C@H](C)NC[C@@H]1C 8.13%
O=C(O)CCCc1ccccc1 -7.51%
C[C@@H]1CN([C@@H](C)CO)C(=O)c2cc(-c3cccnc3)cnc2O[C@H]1CN(C)Cc1ccc(-c2ccccc2)cc1 7.86%
C[C@@H]1CN([C@H](C)CO)S(=O)(=O)c2ccc(C#CCN(C)C)cc2O[C@@H]1CN(C)C(=O)C1CCCCC1 1.46%
CN(C)CCCNC(=O)C[C@H]1C=C[C@@H](NC(=O)Cc2cccnc2)[C@H](CO)O1 13.4%
COc1cccc(NC(=O)N[C@H]2C=C[C@@H](CC(=O)Nc3ccc(-c4ccccc4)cc3)O[C@@H]2CO)c1 -1.25%
O=C(C[C@@H]1C=C[C@@H](NS(=O)(=O)c2ccc(F)cc2)[C@@H](CO)O1)NCCN1CCCCC1 7.22%
CC(C)NC(=O)N[C@@H]1C=C[C@@H](CC(=O)N2CCCCC2)O[C@@H]1CO 7.89%
CCNC(=O)C[C@@H]1CC[C@@H](NC(=O)NC2CCCCC2)[C@H](CO)O1 -1.26%
C[C@H](NC(=O)C[C@@H]1C[C@@H]2c3cc(NC(=O)Nc4ccc(C(F)(F)F)cc4)ccc3O[C@@H]2[C@H](CO)O1)c1ccccc1 -10.9%
CCCN1C[C@H](C)[C@@H](OC)CN(C)C(=O)c2ccc(NC(=O)C3CCOCC3)cc2OC[C@H]1C 7.14%
CCCNC(=O)Nc1ccc2c(c1)C(=O)N(C)C[C@H](OC)[C@H](C)CN(Cc1ccncc1)[C@H](C)CO2 -16.3%
O=C(C[C@H]1C=C[C@H](NC(=O)c2cccc(F)c2)[C@@H](CO)O1)NCc1ccc(Oc2ccccc2)cc1 -0.132%
C[C@@H]1CN([C@H](C)CO)C(=O)c2cccc(NC(=O)CCCCCC(=O)Nc3ccccc3N)c2O[C@H]1CN(C)Cc1ccc(Oc2ccccc2)cc1 -2.58%
O=C(C[C@@H]1C[C@@H]2c3cc(NS(=O)(=O)c4ccc(F)cc4)ccc3O[C@@H]2[C@H](CO)O1)NCc1cc(F)ccc1F 17%
CO[C@@H]1CN(C)C(=O)c2cc(NC(=O)c3ccccc3F)ccc2OC[C@H](C)N(C(C)=O)C[C@@H]1C -5.74%
C[C@@H]1CN([C@@H](C)CO)C(=O)c2cc(Br)cnc2O[C@H]1CN(C)Cc1ccc(-c2ccccc2)cc1 32.3%
CN(C)CC(=O)N[C@@H]1CC[C@@H](CCn2cc(C3CC3)nn2)O[C@H]1CO -8.32%
Cc1ccccc1S(=O)(=O)NCC[C@@H]1CC[C@@H](NS(=O)(=O)c2ccccc2C)[C@@H](CO)O1 6.69%
O=S(=O)(NCC[C@H]1CC[C@@H](NS(=O)(=O)c2ccccc2Cl)[C@@H](CO)O1)c1ccc(Cl)cc1 -8.5%
CCC(=O)N1C[C@@H](C)[C@@H](OC)CN(C)C(=O)c2ccc(NC(=O)c3ccccc3)cc2OC[C@H]1C 2.93%
CO[C@@H]1CN(C)C(=O)c2ccc(NC(=O)C3CC3)cc2OC[C@@H](C)N(Cc2ccncc2)C[C@@H]1C 8.95%
O=C(C[C@@H]1CC[C@H](NC(=O)Nc2ccc(F)cc2)[C@H](CO)O1)NCc1ccccn1 -0.96%
CO[C@H]1CN(C)C(=O)c2ccc(NS(C)(=O)=O)cc2OC[C@@H](C)N(Cc2ccccc2)C[C@H]1C 27.6%
O=C(N[C@@H]1CC[C@@H](CC(=O)N2CCc3ccccc3C2)O[C@@H]1CO)C1CCOCC1 -3.58%
COc1ccc(C(=O)Nc2ccc3c(c2)OC[C@H](C)N(C(C)=O)C[C@@H](C)[C@@H](OC)CN(C)C3=O)cc1 -11.8%
CO[C@H]1CN(C)C(=O)c2cc(NS(=O)(=O)c3ccccc3)ccc2OC[C@H](C)NC[C@@H]1C 3.07%
C[C@H](O)C#Cc1ccc2c(c1)O[C@H](CN(C)C(=O)C1CC1)[C@@H](C)CN([C@H](C)CO)S2(=O)=O 7.79%
C[C@@H](NC(=O)C[C@@H]1C[C@@H]2c3cc(NC(=O)c4cccnc4)ccc3O[C@@H]2[C@H](CO)O1)c1ccccc1 4.89%
CO[C@H]1CN(C)C(=O)c2ccc(NC(=O)c3cnccn3)cc2OC[C@@H](C)N(C(C)=O)C[C@H]1C 7.05%
CO[C@@H]1CN(C)C(=O)c2cc(NC(=O)C3CCOCC3)ccc2OC[C@@H](C)NC[C@@H]1C 5.55%
CNC[C@H]1OCCCC[C@H](C)Oc2ccc(NS(C)(=O)=O)cc2C(=O)N([C@@H](C)CO)C[C@H]1C 5.37%
COCCNC(=O)C[C@H]1CC[C@H](NS(=O)(=O)c2ccc(C)cc2)[C@@H](CO)O1 -9.8%
CO[C@@H]1CN(C)C(=O)c2cc(NC(=O)c3ccccc3)ccc2OC[C@@H](C)N(C(C)=O)C[C@@H]1C 4.81%
COc1cccc(-c2cnc3c(c2)C(=O)N([C@@H](C)CO)C[C@H](C)[C@H](CN(C)C(C)=O)O3)c1 1.62%
C[C@@H]1CN([C@H](C)CO)S(=O)(=O)c2ccc(C#CC3(O)CCCC3)cc2O[C@@H]1CN(C)C(=O)c1cccnc1 5.12%
CO[C@@H]1CN(C)C(=O)c2ccc(NC(=O)Nc3c(C)noc3C)cc2OC[C@@H](C)N(C(=O)Nc2cccc(Cl)c2)C[C@H]1C -3.56%
CC(C)NC(=O)Nc1ccc2c(c1)CC(=O)N([C@H](C)CO)C[C@H](C)[C@@H](CN(C)C(=O)Nc1ccc(F)cc1)O2 -14.2%
O=C(C[C@H]1C=C[C@H](NC(=O)c2cnccn2)[C@@H](CO)O1)NCc1ccccc1F 4.44%
CCC(=O)N(C)C[C@H]1Oc2cc(C#CC3CCCC3)ccc2S(=O)(=O)N([C@H](C)CO)C[C@@H]1C 10%
